About 83,000 compounds went through this panel and 20% of them were active in at least one assay; those are over-represented in the sample as a whole.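 A percent growth of 40 corresponds to 60% growth inhibition; 0 means no net growth; -100 means all cells died. Active threshold: below 10.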 Values without a mark were called inactive. Active and inactive are the calls of the source.
System: OVCAR-8 ovarian
Test: NCI-60 one-dose screen, 48 h (100 = growth as untreated, 0 = no growth, -100 = all killed)
Details: 10 µM unless noted
Procedure: Growth inhibition of the OVCAR-8 human tumor cell line is measured as a screen for anti-cancer activity. Cells are grown in 96 well plates and exposed to the test compound for 48 hours. Compounds are tested at a single concentration, which is 10^-5 M for most compounds. The reported endpoint is percent growth (GI% or GIPRCNT), where numbers from 0 - 100% represent growth inhibition, and numbers from -100% - 0 represent cell death. For example, a value of 40 represents 60% growth inhibition. A value of 0 means no net growth occurred over the course of the experiment. A value of -40 indicates 40% of cells at the beginning of the experiment died by the end of the experiment. A value of -100 means all cells are dead at the end of the experiment.
NCI-60 Human Tumor Cell Lines Screen was performed using the standard one-dose NCI protocol, which is described in more detail at https://dtp.cancer.gov/discovery_development/nci-60/default.htm.
Compounds with GIPRCNT values below 10 were considered active. Activity score was based on GIPRCNT using the following formula: […]
Score is 0 for GIPRCNT values of 100 or above, 50 for GIPRCNT values of 0, and 100 for GIPRCNT values of -100.

Row | SMILES | growth
1 | O=C(c1ccccc1)N(CCCl)C(=O)N(CCCl)C(=O)c1ccccc1 | 98.5%
2 | Nc1ccc(Oc2ccccc2)c(Cl)c1 | 95%
3 | CC(C)(C)CC(C)(C)c1ccc(OCCOCCSC(=N)N)cc1 | 58.5%
4 | c1ccc(C2NCCNC2c2ccccc2)cc1 (stereo not given) | 101%
5 | CN=C(N)N/N=C(\c1ccccc1)c1ccc(Br)cc1 | 1.03% (active)
6 | CN(C)c1ccc(C(=C2C=CC(=[N+](C)C)C=C2)c2ccc(N(C)C)cc2)cc1 | -44.8% (active)
7 | CCCCCCCCCCCCCCCCCC1=NCCCN1CCO | 101%
8 | C(=N\Nc1ccc2ccccc2n1)/c1ccccn1 | 18.5%
9 | O=C(/C(Cl)=N/O)c1ccc(-c2ccccc2)cc1 | 97.8%
10 | CCOC(=O)/C(=C\c1ccc2ccccc2c1)P(=O)(OCC)OCC | 20.1%
11 | CC1(C)N=c2cc3c(cc2N1c1ccc(Cl)cc1)=Nc1ccccc1N3c1ccc(Cl)cc1 | 21%
12 | O=C1/C(=C/c2ccccn2)CCc2ccccc21 | 109%
13 | O=C1C=CC(=O)N1c1ccc(O)cc1 | 109%
14 | O=C1/C(=C/c2ccccc2)CCC/C1=C\c1ccccc1 | 91.7%
15 | Cc1cc(=O)oc2cc(O)cc(O)c12 | 105%
16 | COc1ccc2c(c1)c(CC(=O)O)c(C)n2C(=O)c1ccc(Cl)cc1 | 104%
17 | CC(C)(C)c1ccc(O)c(-c2ccccc2)c1 | 107%
18 | CCc1cnc2ccccc2c1/C=C/c1ccc(N(C)C)cc1 | 59.5%
19 | CC(C)=C1C=C2CC[C@@H]3[C@](C)(CCC[C@@]3(C)C(=O)O)[C@H]2CC1 | 100%
20 | O=C(NOC(=O)c1ccccc1)c1ccccc1 | 119%

Row | SMILES | growth
21 | NNc1cccc([N+](=O)[O-])c1 | 78%
22 | CC1C(c2ccccc2)OCCN1C(=S)Nc1ccc(S(=O)(=O)N2CCCCC2)cc1 (stereo not given) | 92.5%
23 | CCC(=O)c1cc([N+](=O)[O-])c(Br)s1 | 91.4%
24 | CC(=O)C1Cc2ccccc2C1=O (stereo not given) | 119%
25 | COC(=O)c1ccc(=O)c2nc3/c(=C/O)c(O)cc(=O)c3[nH]c12 | 12.2%
26 | Oc1cc(Cl)ccc1Cc1ccc(Cl)cc1O | 64.6%
27 | CC(O)C(O)C(O)C(O)C(O)C(=O)NNc1ccccc1 (stereo not given) | 96.4%
28 | S=C(S)OCN1CCOCC1 | 88%
29 | NCCCN(CCCN)CCCNCc1c2ccccc2c(CNCCCN(CCCN)CCCN)c2ccccc12 | 98.5%
30 | Clc1ccc(Cc2nc3ccccc3s2)cc1 | 102%
31 | O=[N+]([O-])c1ccc(Oc2ccccc2Cl)c([N+](=O)[O-])c1 | 93.2%
32 | CCCCCCCCCCCCCCCCSC(=NCC)NCC | -15.4% (active)
33 | NC(=S)Nc1ccc2c(c1)Cc1ccccc1-2 | 84.5%
34 | CCCN(CCC)C(=O)c1ccc(C)cc1 | 103%
35 | COC(=O)c1nc(=S)[nH]c(C(=O)OC)c1C(=O)c1ccc(Cl)c(Cl)c1 | 111%
36 | COc1ccc(NC(=O)/C(=C/N2C(=O)/C(=C/c3ccc(OC)c(OC)c3)NC2=S)C(C)=O)cc1 | 80.8%
37 | C/C(=N/NC(N)=S)c1ccc(C)cc1 | 76.7%
38 | CCOc1ccc(C(CN2CCOCC2)C(C)=O)cc1OC (stereo not given) | 96.3%
39 | O=[n+]1c2ccccc2n([O-])c2cc(Cl)ccc21 | 43%
40 | Oc1c(Cl)cc(Cl)cc1C(c1cc(Cl)cc(Cl)c1O)C(Cl)(Cl)Cl | -0.45% (active)
